High-throughput results as filed in PubChem BioAssay.
CHO-K1 Ca antag – counter-screen for M1 antagonists: effect in parental CHO-K1 cells; ATP-induced calcium, Fluo-8 fluorescence; inhibition, % at 3 µM; actives 0.6% (n = 360,000);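 active means inhibition above a per-plate cutoff, the plate's mean sample inhibition plus 3 SD, cut at about 24% in these data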;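 further: 0% = DMSO plus EC80 ATP and 100% = DMSO alone without ATP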
M4 antag – human M4 muscarinic receptor antagonists, primary screen, CHO cells, Fluo-8 calcium fluorescence | actives 0.73% (n = 360,000) | Muscarinic acetylcholine receptor M4 (Homo sapiens), P08173 | inhibition, % at 3 µM | CHO-hM4 cells, ACh EC80;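 active means inhibition above its plate's cutoff, the mean inhibition of sample wells plus 3 SD, cut at about 27% in these data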;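 further: 0% = acetylcholine EC80 with DMSO and 100% = DMSO without agonist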
Target sequence (P08173 whole entry, looked up): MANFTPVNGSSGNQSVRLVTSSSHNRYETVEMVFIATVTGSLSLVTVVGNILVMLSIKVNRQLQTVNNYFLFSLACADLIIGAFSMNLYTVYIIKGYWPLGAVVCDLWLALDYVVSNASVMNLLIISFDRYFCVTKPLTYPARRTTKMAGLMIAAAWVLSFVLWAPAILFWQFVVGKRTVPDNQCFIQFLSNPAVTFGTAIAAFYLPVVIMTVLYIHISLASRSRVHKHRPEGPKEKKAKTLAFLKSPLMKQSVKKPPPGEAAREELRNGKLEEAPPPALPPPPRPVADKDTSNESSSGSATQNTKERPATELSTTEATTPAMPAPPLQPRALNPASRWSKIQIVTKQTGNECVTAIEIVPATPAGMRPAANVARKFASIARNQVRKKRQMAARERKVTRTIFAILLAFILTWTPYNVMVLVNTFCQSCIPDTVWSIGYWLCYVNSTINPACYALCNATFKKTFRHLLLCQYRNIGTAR
CHRM4 agonist – human M4 muscarinic receptor agonists, primary screen, CHO-K1 cells, Fluo-8 calcium fluorescence. AID 624127, 2012. Muscarinic acetylcholine receptor M4 (Homo sapiens), P08173. activation, % at 3 µM. actives 0.14% (n = 360,000). CHO-K1 hM4/Gqi5; vehicle 0%, full acetylcholine response 100%;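 active means activation above the run mean over all test wells plus 3 SD, cut at about 32% in these data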;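 further: peak over basal fluorescence ratio per well then scaled between controls; 0% = DMSO wells and 100% = acetylcholine at EC100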
CHO-K1 Ca ag – counter-screen for M1 agonists: effect in parental CHO-K1 cells; Fluo-8 calcium fluorescence; scaled to maximal ATP response, vehicle zero; activation, % at 3 µM; actives 0.48% (n = 360,000); in the data active means activation above about 15%;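 further: untransfected CHO-K1 host cells lacking M1 receptor as counterscreen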
M4 PAM – human M4 muscarinic receptor positive allosteric modulators, primary screen, CHO-K1 cells, Fluo-8 calcium fluorescence; Muscarinic acetylcholine receptor M4 (Homo sapiens), P08173; CHO-K1 hM4/Gqi5, ACh EC20; 0% = ACh EC20, 100% = maximal ACh; activation, % at 3 µM; actives 0.4% (n = 360,000); AID 624126, 2012;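 active means activation above its plate's cutoff, the mean activation of sample wells plus 3 SD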
M1 PAM parental – nonselective calcium activators in parental CHO-K1 cells, primary screen, counter-screen for M1 PAM project, cell-based, Fluo-8 calcium fluorescence, full deck, 1536-well; AID 602247, 2012; ATP EC20; 0% at ATP EC20, 100% at ATP max; activation, % at 3 µM; actives 0.02% (n = 360,000);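 active means activation above the run cutoff, the mean activation of all test compounds plus 3 SD, cut at about 40% in these data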;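 further: peak over basal fluorescence ratio in a 140 s read after ATP addition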
Active calls of the source: *. An excerpt weighted towards active compounds, which were near 2% of everything screened.

SMILES	CHO-K1 Ca antag	M4 antag	CHRM4 agonist	CHO-K1 Ca ag	M4 PAM	M1 PAM parental
COc1ccc(NC(=O)CN(Cc2ccccc2)Cc2ccccc2)cc1S(N)(=O)=O	-6.5	-2.5	4.1	1.9	-0.9	14.1
COc1ccccc1Nc1nc(N)nc(CN2CCN(Cc3ccccc3)CC2)n1	11.8	11.3	0.1	0.2	-3.8	-6.5
CN(C)S(=O)(=O)c1ccc(C(=O)Nc2ccc(CN3CCCC3)cc2)cc1	-8.1	69.4*	0.9	-0.3	-18.2	15.4
C=CCN1C(=NC(=O)CCCC(=O)O)SC2CS(=O)(=O)CC21 (centres undefined)	28.2*	-1.8	0.2	-0.4	13.1	-6.5
O=[N+]([O-])c1cc2c(c([N+](=O)[O-])c1)Nc1ccccc1O2	11.7	1.2	15.4	16.8*	-2.7	0.1
O=C1NC(=O)C(=Cc2ccc(Cl)cc2Cl)S1	-8.7	-2.8	7.6	2.9	-2.6	2.1
O=C(C1CCCO1)N1CCC(O)(c2ccccc2)CC1 (centres undefined)	-13.9	3.7	1.3	-0.4	19.9*	-2.3
Clc1cccc2sc(-c3nnc(-c4ccccc4)o3)c(Cl)c12	25.6*	7.5	0.8	-0.5	2.2	-7.4
COc1ccccc1C1CCN(Cc2ccc(C)cc2)CC1	-3.9	-10.3	2.3	18.1*	3.0	18.3
CSC(=S)N/N=C/c1ccc(Br)cc1	-6.0	-16.1	1.6	-0.4	23.1*	14.2
CCOC(=O)C(C)/C(C)=N/NC(=O)CCC(=O)Nc1cc(C)ccc1C (centres undefined)	-18.1	-4.2	1.1	0.9	1.7	22.9
c1coc(CN(Cc2ccco2)c2ncnc3c2oc2ccccc23)c1	9.8	36.8*	7.3	6.3	-23.1	17.0
Nc1[nH]c(C(=O)c2ccccc2)c(-c2ccccc2C(F)(F)F)c1C(=O)NCc1cccc2ccccc12	-16.1	1.5	0.6	0.6	2.9	9.9
Cc1ccccc1NC(=S)N(C)CCc1ccccn1	4.6	-1.2	1.7	0.3	-2.5	6.5
CCOC(=O)c1c(OCCO)nn(-c2ccc(Cl)cc2)c1N	33.5*	8.3	13.6	3.4	-11.1	-17.7
COc1ccc(S(=O)(=O)N/N=c2\oc3c(OC)cccc3cc2S(=O)(=O)c2ccc(C)cc2)cc1OC	-13.0	-8.3	2.5	2.5	1.5	25.8
C[C@@]12C(=O)Nc3cc(F)c(F)cc3C(=O)N1[C@H]1c3ccccc3OC[C@@H]1[C@@H]2c1ccccc1	-16.2	71.3*	2.2	0.7	-14.8	8.1
COc1ccc(C(=O)Nc2c3c(nn2-c2ccc(Cl)cc2)CS(=O)(=O)C3)cc1	-13.2	-5.8	0.9	1.4	-3.6	-2.4
O=C(NNC(=O)C12CC3CC(CC(C3)C1)C2)c1cccc([N+](=O)[O-])c1	-15.0	-2.6	1.4	0.9	-2.0	32.7
Cc1cc(C)c2sc(NC(=O)C3=COCCO3)nc2c1	-7.8	-9.2	3.4	0.5	21.7*	-2.9
CCOC(=O)Cc1csc(NC(=O)Nc2ccc(OC(F)(F)F)cc2)n1	34.3*	7.6	13.9	10.4	-34.0	-15.3
Cc1ccc(/C=C2/NC(=O)N(Cc3ccccc3)C2=O)s1	27.4*	5.9	9.4	1.6	-15.8	-7.5
N=c1c2ccccc2nc2n1CCCCCCCCCCC2	5.3	23.2	33.8*	11.6	-8.8	-4.5
CC(NC(=O)C1c2ccccc2Oc2ccccc21)C1CCCO1 (centres undefined)	-17.4	-1.1	3.0	1.3	5.6	14.6
CC(=O)c1cccc2c(O)c(C3=Nc4ccccc4C3=O)[nH]c12	-9.3	11.0	1.8	-0.3	25.4*	16.2
COc1ccc(/C=C(/NC(=O)c2ccc(C)cc2)C(=O)N2CCCC2)cc1OC	-12.8	4.7	0.2	0.9	2.0	8.6
CCCN(C(=O)COC(=O)CSc1ccc([N+](=O)[O-])cc1)C1CCS(=O)(=O)C1 (centres undefined)	-15.3	-10.2	2.2	1.4	7.0	15.5
CCn1c(SCC(=O)NNC(=S)Nc2ccc(C)cc2)nnc1-c1ccc(Cl)cc1	-4.7	-6.3	0.2	16.2*	5.2	27.5
